About 83,000 compounds went through this panel and 20% of them were active in at least one assay; those are over-represented in the sample as a whole.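 Each cell line was grown in a 96-well plate and treated with one concentration of compound for 48 hours. Values below 10 were considered active.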 Unmarked numbers belong to inactive results. Calls of active or inactive are those of the source.

This assay deals with HL-60(TB) leukemia. As to the kind of experiment: NCI-60 one-dose screen, 48 h (100 = growth as untreated, 0 = no growth, -100 = all killed). The conditions noted are these: 10 µM unless noted.
For the compound `C[C@H]1[C@H]2C3=CC[C@@H]4[C@@]5(C)C/C(=C/c6ccncc6)C(=O)C(C)(C)[C@@H]5CC[C@@]4(C)[C@]3(C)CC[C@@]2(C(=O)N2CCN(C)CC2)CC[C@@H]1C`, the growth is 57.3%.

For `OCCNc1nc(Nc2ccc(C3=NN(c4cc(Cl)cc(Cl)c4)C(c4ccc(C(F)(F)F)cc4)C3)cc2)nc(N2CCOCC2)n1` (centres undefined), the growth was 101%.

With `O=C(O)C1(Cc2cccc(Nc3nccs3)n2)CCC(Oc2cccc(Cl)c2F)CC1` (centres undefined), the growth was 50.7%.

As to `CC1(c2ccccc2)OC1C(=O)O` (centres undefined), the growth is 103%.

Regarding `COc1ccc2c(c1)/C(=C1\S/C(=N/c3nnc(C)s3)NC1=O)C(=O)N2Cc1ccc(Cl)cc1`, the growth is 53.8%.

As to `CCN1CCN(c2nc(C)cc(N(CCCNc3ccnc4cc(Cl)ccc34)Cc3ccco3)n2)CC1`, the growth was 37.5%.

With `CN(C)CC#Cc1ccc2ncc(C#N)c(Nc3ccc(F)c(Cl)c3)c2c1`, the growth is 26.8%.

For `O=C(CCCCCCC(=O)Nc1ccccc1)NO`, the growth is -0.31% (active).

Regarding `COc1cc(C(=O)Nc2ccc(N(C)C)cc2)cc(OC)c1OC`, the growth was 95.8%.

`Nc1nc(N)c2nc3c(nc2n1)CCCCCCCCCC3`: the growth was 33.4%.

With `CCC(CO)Nc1nc2ccc(Cl)cc2c2ccccc12` (centres undefined), the growth was 25%.

For `c1cc2c(ccc3[nH]c(-c4ccc5[nH]ncc5c4)c4c(c32)CCCC4)n1`, the growth was 9.65% (active).

Take `Cc1cc(NC(=O)Nc2cccc3ccccc23)no1`: the growth was 99.5%.

For the compound `COc1cc2cc3c(nc2cc1OC)CCN3Cc1ccc(NC(=O)c2ccc(Cl)c(C(F)(F)F)c2)cc1`, the growth is 99.5%.

These data come from PubChem BioAssay (NCI).
